Bioassay records deposited in PubChem by National Center for Advancing Translational Sciences (NCATS).
HT1080 IDH1KD tx – HT-1080 IDH1 knockdown cell toxicity (counter line). Potency, µM (series often up to 46.1 µM), inactives show at the top dose activity, negative = toxicity, actives largely listed as cytotoxic. HT-1080 IDH1 knockdown viability, ATP luminescence, 48 h. hit rate 2% among 360,000;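 note: potency is the fitted concentration of half-maximal effect; 0% = DMSO wells and -100% = cell-free medium wells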
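Assay cells: HT-1080 with IDH1 knockdown, 750 per well, RPMI/5% FBS. Exposure: 48 h at 37 °C following 2 h pre-incubation. Read: CellTiter-Glo luminescence; fitted concentration-response, curve class assigned.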
IL1B secr inh – inhibitors of inflammasome signaling (IL-1 beta secretion) | THP-1 LPS/ATP IL-1B secretion, AlphaLISA, 16 h; stronger effect = lower value | activity change, % at 57.5 µM | hit rate 4.7% among 360,000; in the data active = activity change below about -50%; inconclusive = mostly about -30% to -49%
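THP-1 cells pretreated 1 hr with compounds (up to 57.5 uM final), then stimulated with LPS (250 ng/mL final) plus ATP (1.25 mM final); secreted IL-1B measured by AlphaLISA after 16 hr, decreased signal indicating inhibition.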
TDP1 cell CPT – DT40-hTDP1 cell growth loss with CPT | hit rate 12% among 420,000 | Potency, µM (doses to about 46.2 µM), inactives show top-dose activity change, negative = growth inhibition, most hits filed as inhibitors | AID 686979 | chicken DT40 Tdp1-/-;hTDP1 cells + 20 nM CPT, ATP luminescence, 48 h; note: potency is the fitted concentration of half-maximal effect; nearly all actives have a fitted effect of over 55% in size
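Chicken DT40 Tdp1-/- cells complemented with human TDP1, 400 cells/well, exposed to compounds plus 20 nM camptothecin for at least 48 h at 37 C; viability read as ATP content by CellTiter-Glo luminescence.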
HT1080-NT tox – kills 2HG-producing HT-1080-NT fibrosarcoma cells | AID 686970 | Potency, µM (top dose mostly 46.1 µM), without a hit: at the top dose activity, negative = less viability, most hits filed as cytotoxic | HT-1080-NT fibrosarcoma viability, CellTiter-Glo ATP luminescence, 48 h | hit rate 1.6% among 360,000;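 note: NT is the 2HG producing partner of a matched IDH1 knockdown line; potency is the fitted concentration of half-maximal effect; 0% = DMSO-treated cells and -100% = media-only wells without cells; nearly all actives have a fitted effect of over 55% in size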
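Fibrosarcoma NT cells, 750 per well in 5% FBS RPMI, were exposed to compound for 48 hours. Viability: CellTiter-Glo luminescence.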
TDP1 cell noCPT – qHTS for Inhibitors of human tyrosyl-DNA phosphodiesterase 1 (TDP1): qHTS in cells in absence of CPT | DT40 Tdp1-/- hTDP1 cells, no CPT, ATP luminescence, 48 h | Potency, µM (series often up to 46.2 µM), inactives show top-dose activity change, negative = growth inhibition, actives largely listed as inhibitors | hit rate 15% among 420,000; note: potency is the fitted concentration of half-maximal effect; nearly all actives have a fitted effect of over 55% in size
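Seeded 400 DT40-hTDP1 cells/well (vehicle DMSO, no 20 nM CPT); pinned compounds; ≥48 hr at 37 °C; CellTiter-Glo luminescence as viability measure.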
ELG1 repair inh – ELG1-dependent DNA repair inhibition; Potency, µM (highest dose often 46.1 µM), for the others: top-dose activity change, negative = inhibition, hits mostly inhibitors; hit rate 2.3% among 330,000; HEK293T ELG1-luciferase reporter, luminescence, 16 h; DNA damage induced by 5-fluorouridine; AID 504467; note: potency is the fitted concentration of half-maximal effect; nearly all actives have a fitted effect of over 55% in size
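Cells (2,000 per well) received 5-fluorouridine plus test compound or DMSO and were incubated 16 hr at 37 °C, 5% CO2. Luciferase activity was read by luminescence 30 min after ONE-Glo addition; signal suppression marked inhibition of damage-induced ELG1 function.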
* hit, by the source's call; [ ] = remark or other dose. Shown are actives, neighbours in structure and some others; about 19% of the full set was active somewhere. Unless noted, calls come from the whole dose curve; as a rule, active = well fitted curve in the direction sought with a large enough effect; inconclusive = small, poorly fitted or top-dose-only effect, or another doubt; inactive = no such curve, though single readings can be large; an effect the other way counts as inactive or inconclusive. Unless noted, % is set by controls: 0 for no effect and ±100 for the full control effect.

CCc1cccc(C)c1NC(=O)C1=C(C)C(=O)OC12CCC(C)CC2 (stereo unspecified) was read as TDP1 cell CPT -95.9% and TDP1 cell noCPT -7.2%.
For COc1cc(/C=N/NC(=O)c2ccoc2C)cc(OC)c1OC the results were HT1080 IDH1KD tx 8.3%, IL1B secr inh -3.3, TDP1 cell CPT inconclusive, HT1080-NT tox 15.5% and TDP1 cell noCPT 12.6µM*.
Screening O=C(C1CCCO1)N1N=C(c2ccc(Br)cc2)CC1c1ccco1 (stereo unspecified) returned HT1080 IDH1KD tx 11.7%, IL1B secr inh inconclusive, TDP1 cell CPT inconclusive, HT1080-NT tox 21.0%, TDP1 cell noCPT 14.6µM* and ELG1 repair inh inconclusive.
`COCCN1C(=O)COc2ccccc2C1C(=O)NC1CCCC1` (stereo unspecified) gave HT1080 IDH1KD tx inconclusive, IL1B secr inh 9.9, TDP1 cell CPT 1.7%, HT1080-NT tox -1.2% and TDP1 cell noCPT -5.3%.
For CCCSc1nc(C)cc(C)c1S(C)(=O)=O the results were HT1080 IDH1KD tx -0.8%, IL1B secr inh 14.5, TDP1 cell CPT 2.3%, HT1080-NT tox -15.5%, TDP1 cell noCPT 6.5% and ELG1 repair inh 9.2%.
Screening CNC(=S)N(C)/N=C1/C(=O)N(Cc2c(Cl)cccc2Cl)c2ccccc21 returned HT1080 IDH1KD tx -12.8%, IL1B secr inh 0.0, TDP1 cell CPT 14.6µM*, HT1080-NT tox -10.6%, TDP1 cell noCPT 18.4µM* and ELG1 repair inh -18.6%.
Screening CC(=O)c1ccc(OCc2ccc(C(=O)c3ccccc3)cc2)cc1 returned HT1080 IDH1KD tx -24.1%, IL1B secr inh -60.5*, TDP1 cell CPT 10.3µM*, HT1080-NT tox -29.8%, TDP1 cell noCPT 8.2µM* and ELG1 repair inh -14.0%.
For C/C(=N\N1CCN(c2ccccc2)CC1)c1ccncc1 the results were HT1080 IDH1KD tx 8.2%, IL1B secr inh -3.1, TDP1 cell CPT 16.8%, HT1080-NT tox 27.6%, TDP1 cell noCPT 5.4% and ELG1 repair inh 9.3%.
`CCOC(=O)c1ccccc1NS(=O)(=O)c1ccc(OCC)cc1` gave HT1080 IDH1KD tx 2.24µM*, IL1B secr inh 8.1, TDP1 cell CPT 7.94µM*, HT1080-NT tox 7.08µM*, TDP1 cell noCPT 12.6µM* and ELG1 repair inh inconclusive.
`COC(=O)c1c(NC(=O)COc2ccc(Cl)cc2C)sc2c1CCCCC2` gave TDP1 cell CPT -22.7% and TDP1 cell noCPT -8.1%.
CCn1cc2nc(SCc3cc(C)ccc3C)n(CCc3ccccc3)c(=O)c2n1 was read as TDP1 cell CPT 20.6µM* and TDP1 cell noCPT 18.4µM*.
Cc1noc(/C=C/c2ccccc2F)c1S(=O)(=O)N1CCC(C(=O)NCC(C)c2ccccc2)CC1 (stereo unspecified) was read as TDP1 cell CPT -11.8% and TDP1 cell noCPT -27.8%.
For COCCCNC(=O)c1cnn(-c2ccc(F)cc2F)c1C1CCNCC1 the results were TDP1 cell CPT -4.9% and TDP1 cell noCPT inconclusive.
For COc1cccc(Oc2ccc(S(=O)(=O)N3CCOCC3)cc2[N+](=O)[O-])c1 the results were HT1080 IDH1KD tx -5.7%, IL1B secr inh -10.0, TDP1 cell CPT -19.3%, HT1080-NT tox 0.0%, TDP1 cell noCPT -16.2% and ELG1 repair inh 3.2%.
`Cc1ccc(C(=O)OCc2nnc(-c3ccccc3)o2)cc1S(=O)(=O)N1CCOCC1` gave HT1080 IDH1KD tx 13.5%, IL1B secr inh -9.4, TDP1 cell CPT -2.7%, HT1080-NT tox 9.6%, TDP1 cell noCPT -11.0% and ELG1 repair inh 7.3%.
For O=C(CSc1nc(=O)[nH]c2c1CCCC2)NCc1ccccc1Cl the results were TDP1 cell CPT -25.6% and TDP1 cell noCPT 7.8%.
O=C(CNC(=O)c1ccccn1)N=Nc1c(O)[nH]c2ccccc12 was read as HT1080 IDH1KD tx -16.4%, IL1B secr inh 26.6, TDP1 cell CPT inconclusive, HT1080-NT tox -21.4%, TDP1 cell noCPT 14.6µM* and ELG1 repair inh inconclusive.
O=C(NCCN1CCC(n2c(=O)[nH]c3ccccc32)CC1)c1ccncc1 was read as HT1080 IDH1KD tx -12.9%, IL1B secr inh -27.6, TDP1 cell CPT -48.0%, HT1080-NT tox -18.2% and TDP1 cell noCPT -46.9%.
For CC1=C(C(=O)Nc2cc(C(=O)NCCCOC(C)C)ccc2C)SCCO1 the results were HT1080 IDH1KD tx 24.4%, IL1B secr inh 29.0, TDP1 cell CPT 21.6%, HT1080-NT tox 15.8%, TDP1 cell noCPT -12.9% and ELG1 repair inh 11.5%.
`CCOc1ccc(C(=O)NCC(=O)NCC2CCCCC2)cc1OCC` gave HT1080 IDH1KD tx 5.0%, IL1B secr inh 1.6, TDP1 cell CPT -1.4%, HT1080-NT tox 14.2%, TDP1 cell noCPT -16.5% and ELG1 repair inh -9.6%.
Screening O=C(c1ccc(Nc2nc3ccccc3n3nnnc23)cc1)N1CCN(c2cccc(C(F)(F)F)c2)CC1 returned TDP1 cell CPT inconclusive and TDP1 cell noCPT 18.4µM*.
CCOc1ccc(Nc2nc3ccccc3c3nnc(CC)n23)cc1 was read as TDP1 cell CPT 14.6µM* and TDP1 cell noCPT 10.3µM*.
N#CC1=C(N)C2=CCCC[C@H]2[C@H](c2ccccc2)C1(C#N)C#N was read as HT1080 IDH1KD tx inconclusive, IL1B secr inh -56.2*, TDP1 cell CPT inconclusive, HT1080-NT tox inconclusive, TDP1 cell noCPT inconclusive and ELG1 repair inh -18.7%.
`COc1cc2c(cc1OC)C(c1ccc(-c3ccccc3Cl)o1)=NCC2` gave HT1080 IDH1KD tx 12.6µM*, IL1B secr inh -92.1*, TDP1 cell CPT 6.51µM*, HT1080-NT tox inconclusive, TDP1 cell noCPT 2.31µM* and ELG1 repair inh inconclusive.
`COC(=O)c1sccc1-n1cccc1C(=O)C(=O)N1CCCC1` gave HT1080 IDH1KD tx 18.9%, IL1B secr inh 8.0, TDP1 cell CPT -3.4%, HT1080-NT tox 11.5%, TDP1 cell noCPT -16.4% and ELG1 repair inh 5.0%.
Screening Cc1ccc(S(=O)(=O)NCC(c2ccccc2)N2CCN(c3ccc(F)cc3)CC2)cc1 (stereo unspecified) returned HT1080 IDH1KD tx 3.2%, IL1B secr inh -4.1, TDP1 cell CPT inconclusive, HT1080-NT tox 1.7%, TDP1 cell noCPT inconclusive and ELG1 repair inh 1.1%.
